From PubChem BioAssay (NCATS)
Results filed as inconclusive are left out. Activity calls are given as the source filed them. Unless noted, calls come from the whole dose curve; as a rule, active = well fitted curve in either direction with a large enough effect (not every such curve was filed as active); inconclusive = small, poorly fitted or top-dose-only effect, or another doubt; inactive = flat fitted curve, though single readings scatter.

Key:
[1] = target: Lysosomal acid glucosylceramidase (Homo sapiens) (UniProt P04062); assay: Glucocerebrosidase-p2 (AID 348; in the data active = potency below about 10 µM; note: potency is the fitted concentration of half-maximal effect); conditions: purified GBA, blue fluorogenic substrate, 40 min
Lysosomal acid glucosylceramidase (Homo sapiens), sequence (P04062 whole entry, looked up): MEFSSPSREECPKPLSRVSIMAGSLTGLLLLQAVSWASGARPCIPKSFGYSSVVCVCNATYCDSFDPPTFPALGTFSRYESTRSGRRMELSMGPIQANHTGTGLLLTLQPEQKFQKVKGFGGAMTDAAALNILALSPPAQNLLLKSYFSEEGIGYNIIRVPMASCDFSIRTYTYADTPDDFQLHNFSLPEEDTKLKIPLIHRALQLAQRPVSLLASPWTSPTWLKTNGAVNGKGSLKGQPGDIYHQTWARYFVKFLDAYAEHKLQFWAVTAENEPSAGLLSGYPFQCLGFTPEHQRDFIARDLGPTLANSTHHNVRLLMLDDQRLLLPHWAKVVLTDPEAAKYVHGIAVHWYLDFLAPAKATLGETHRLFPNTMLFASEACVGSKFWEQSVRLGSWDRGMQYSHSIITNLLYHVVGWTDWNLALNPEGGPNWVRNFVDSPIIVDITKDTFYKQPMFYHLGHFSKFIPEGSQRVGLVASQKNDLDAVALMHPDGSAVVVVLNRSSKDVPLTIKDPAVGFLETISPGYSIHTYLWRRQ
Procedure, shortened: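 Normal human glucocerebrosidase (0.2 nM) with blue fluorogenic substrate (80 uM final) in citrate/phosphate pH 5.9 with 10mM sodium taurocholate, 0.01% tween-20; 40 min RT, NaOH/glycine stop; fluorescence Ex 365/Em 440; AC50 from a titration from 0.6 nM upwards.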

[2] = AP1 Signaling Pathway (AID 357); conditions: ME-180 AP-1-bla reporter, EGF-induced, beta-lactamase ratio, 5 h; at 7.69 µM (top of the series) unless noted;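 note: ME-180 reporter cells stimulated with EGF at its EC50 level; % is set by controls: 0 for no effect and ±100 for the full control effect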
Procedure, shortened: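 Read-out was the 460nm/530nm emission ratio (excitation 405nm) after CCF4 loading for 2.5 hours at room temperature. Cells carried an AP-1-driven beta-lactamase reporter, were stimulated with EC50 EGF plus compound for 5 hours, and AC50 values came from titrations.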

[3] = target: Cytochrome P450 1A2 (Homo sapiens) (UniProt P05177); assay: p450-cyp1a2 (AID 410; calls by dose curve; note: potency is the fitted concentration of half-maximal effect;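 for activity change, negative = inhibition: -100% = full effect of reference inhibitor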); conditions: recombinant CYP1A2, luciferin-ME demethylation, luminescence; series mostly up to 57 µM
Cytochrome P450 1A2 (Homo sapiens), sequence (P05177 whole entry, looked up): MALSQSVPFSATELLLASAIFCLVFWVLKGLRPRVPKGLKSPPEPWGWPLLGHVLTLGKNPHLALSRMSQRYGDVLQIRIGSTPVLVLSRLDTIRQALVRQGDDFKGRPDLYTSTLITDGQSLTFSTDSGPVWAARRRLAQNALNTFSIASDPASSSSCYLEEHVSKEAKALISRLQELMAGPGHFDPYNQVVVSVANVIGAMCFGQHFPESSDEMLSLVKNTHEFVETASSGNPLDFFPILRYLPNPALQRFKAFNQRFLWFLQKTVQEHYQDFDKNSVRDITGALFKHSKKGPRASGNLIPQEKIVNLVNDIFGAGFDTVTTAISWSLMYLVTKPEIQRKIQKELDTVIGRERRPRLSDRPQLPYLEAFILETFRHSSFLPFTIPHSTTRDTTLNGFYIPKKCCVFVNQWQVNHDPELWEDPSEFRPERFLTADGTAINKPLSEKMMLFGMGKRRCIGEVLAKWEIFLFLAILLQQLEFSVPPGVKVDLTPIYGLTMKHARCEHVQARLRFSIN
Procedure, shortened: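 O-Demethylation of luciferin 6' methyl ether by human CYP1A2 is monitored as luciferase luminescence. Substrate sits at Km (100uM); enzyme is 20nM. Values are scaled to 57 uM furafylline as maximal inhibition.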

[4] = NFAT Signaling Pathway (AID 444); conditions: Jurkat NFAT-bla M1, carbachol, beta-lactamase ratio, 5 h; at 7.69 µM (top of the series) unless noted;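 note: carbachol stimulus at about its EC50 of 1 µM final; % is set by controls: 0 for no effect and ±100 for the full control effect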
Procedure, shortened: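 Read-out: CCF4 FRET ratio (460 nm/530 nm) after 1 h RT dye loading, used for %activity and AC50 from titration series. Cells: Jurkat NFAT-β-lactamase/M1 line, treated with compound plus 1 uM carbachol for 5 h, 37 °C.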

[5] = Stat Signaling Pathway (AID 446); conditions: ME-180 (cervical carcinoma) SIE beta-lactamase reporter, IL-6 stimulated, 5 h; at 7.69 µM (top of the series) unless noted;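 note: ME-180 cervical cancer cells given 40 pM IL-6 alongside compound; SIE-controlled beta-lactamase reporter measured as 460/530 nm FRET emission ratio; % is set by controls: 0 for no effect and ±100 for the full control effect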
Procedure, shortened: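 Overnight-plated ME-180 cells bearing a STAT Inducible Element beta-lactamase reporter; 5 h co-exposure to compound and 40 pM IL-6; values normalized to 300 pM IL-6 and 125 nM JAK inhibitor controls.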

[6] = target: Glucocorticoid receptor (Homo sapiens) (UniProt P04150); assay: GR-GFP Redistribution (AID 450;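 active = compounds whose dose series gives a full or clear partial fitted curve of increased nuclear translocation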; note: potency is the fitted concentration of half-maximal effect); conditions: U2OS GR-GFP nuclear translocation, laser cytometry, 2 h
Glucocorticoid receptor (Homo sapiens), sequence (P04150 whole entry, looked up, the tested form may be a part): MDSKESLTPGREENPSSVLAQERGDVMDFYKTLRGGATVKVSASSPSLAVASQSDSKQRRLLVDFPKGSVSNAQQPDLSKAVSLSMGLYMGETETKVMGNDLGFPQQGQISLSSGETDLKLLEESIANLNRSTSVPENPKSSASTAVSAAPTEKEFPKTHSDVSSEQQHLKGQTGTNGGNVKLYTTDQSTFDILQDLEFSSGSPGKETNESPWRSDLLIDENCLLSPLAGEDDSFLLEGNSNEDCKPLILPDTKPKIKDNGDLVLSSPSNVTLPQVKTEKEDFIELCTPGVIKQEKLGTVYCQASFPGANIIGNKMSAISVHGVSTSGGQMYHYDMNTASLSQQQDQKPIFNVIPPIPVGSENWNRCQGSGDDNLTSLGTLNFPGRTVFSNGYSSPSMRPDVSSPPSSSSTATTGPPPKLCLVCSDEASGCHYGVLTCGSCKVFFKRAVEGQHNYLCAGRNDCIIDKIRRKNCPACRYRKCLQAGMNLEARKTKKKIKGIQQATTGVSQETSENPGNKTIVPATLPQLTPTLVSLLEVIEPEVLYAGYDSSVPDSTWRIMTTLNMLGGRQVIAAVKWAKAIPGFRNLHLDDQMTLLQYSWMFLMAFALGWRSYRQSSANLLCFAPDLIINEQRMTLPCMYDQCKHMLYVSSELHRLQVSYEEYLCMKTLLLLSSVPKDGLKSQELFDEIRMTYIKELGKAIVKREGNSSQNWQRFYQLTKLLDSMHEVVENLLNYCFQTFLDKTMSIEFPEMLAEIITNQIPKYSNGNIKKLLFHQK

[7] = target: Glucocorticoid receptor (Homo sapiens) (UniProt P04150); assay: GR-EFC Redistribution (AID 451; calls by dose curve; note: potency is the fitted concentration of half-maximal effect); conditions: CHO-K1 GR-EFC translocation, beta-gal luminescence, 2 h
Procedure, shortened: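 Translocation of GR-ED fusion to nuclear EA restores b-gal, read by luminescence after 1 h room-temperature detection. Engineered CHO-K1 biosensor cells, 1,000/well, exposed 2 h at 37 C to titrations up to 46 uM final.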

[8] = target: Mitogen-activated protein kinase 10 (Mus musculus) (UniProt Q61831); assay: JNK3 AlphaScreen Assay (AID 530); conditions: JNK3 lysate, c-Jun phosphorylation; series mostly up to 57.1 µM;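 note: kinase came from lysate of stimulated human HepG2 cells; signal reports phosphorylation of biotinylated GST-cJun 1-79 at Ser73 with 10 µM ATP; % is set by controls: 0 for no effect and ±100 for the full control effect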
Procedure, shortened: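 qHTS titrations with 15 min compound pre-incubation before adding ATP (10 uM final). Read-out: AlphaScreen of Ser73-phosphorylated biotin-GST-cJun using HepG2 lysate JNK3 activated by IL-1β and TNFα.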

[9] = target: 3',5'-cyclic-AMP phosphodiesterase 4B (Homo sapiens) (UniProt Q07343); assay: qHTS Assay for Inhibitors of PDE-IV (AID 607; active = well fitted activation curve with a large enough effect in the main read-out, with a control signal flat, not every such curve was filed as active; note: % of control where 0% means no effect); conditions: HEK293 ACTOne CNG channel cells, membrane potential fluorescence; series mostly up to 22.9 µM
3',5'-cyclic-AMP phosphodiesterase 4B (Homo sapiens), sequence (Q07343 whole entry, looked up): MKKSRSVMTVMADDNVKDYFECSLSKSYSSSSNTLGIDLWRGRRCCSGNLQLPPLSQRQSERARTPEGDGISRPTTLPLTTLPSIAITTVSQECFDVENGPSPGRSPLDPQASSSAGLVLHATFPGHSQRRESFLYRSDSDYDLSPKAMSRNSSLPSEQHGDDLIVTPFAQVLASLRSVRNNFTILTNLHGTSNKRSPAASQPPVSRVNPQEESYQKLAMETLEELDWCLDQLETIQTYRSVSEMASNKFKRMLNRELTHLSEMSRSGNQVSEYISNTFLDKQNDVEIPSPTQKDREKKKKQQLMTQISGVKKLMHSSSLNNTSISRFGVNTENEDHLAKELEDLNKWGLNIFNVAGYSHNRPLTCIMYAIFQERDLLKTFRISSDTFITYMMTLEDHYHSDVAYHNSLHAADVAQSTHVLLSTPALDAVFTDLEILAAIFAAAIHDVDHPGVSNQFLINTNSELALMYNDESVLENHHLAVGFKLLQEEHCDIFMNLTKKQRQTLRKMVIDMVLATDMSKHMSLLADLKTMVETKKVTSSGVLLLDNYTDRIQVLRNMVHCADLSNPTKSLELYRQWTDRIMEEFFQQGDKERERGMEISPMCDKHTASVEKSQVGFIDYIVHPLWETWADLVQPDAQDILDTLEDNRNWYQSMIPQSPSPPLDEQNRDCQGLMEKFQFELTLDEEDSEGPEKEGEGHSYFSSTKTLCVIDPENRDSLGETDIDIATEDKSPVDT
Procedure, shortened: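 Live HEK293 cells with a modified cyclic nucleotide-gated (CNG) channel report intracellular cAMP via membrane-potential dye fluorescence (ex 535/em 590 nm). Endogenous PDE-IV was targeted. Compounds were tested at up to 22.9 uM final; RO 20-1724 100 uM served as control.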

[10] = target: Cytochrome P450 3A4 (Homo sapiens) (UniProt P08684); assay: qHTS Assay for Activators of Cytochrome P450 3A4 (AID 885; active = well fitted curve in the direction sought with a large enough effect; an effect the other way counts as inactive or inconclusive; note: nearly all actives have a fitted effect of over 65% in size); conditions: recombinant CYP3A4, Luciferin-PPXE luminescence, 60 min; series mostly up to 57.1 µM
Cytochrome P450 3A4 (Homo sapiens), sequence (P08684 whole entry, looked up): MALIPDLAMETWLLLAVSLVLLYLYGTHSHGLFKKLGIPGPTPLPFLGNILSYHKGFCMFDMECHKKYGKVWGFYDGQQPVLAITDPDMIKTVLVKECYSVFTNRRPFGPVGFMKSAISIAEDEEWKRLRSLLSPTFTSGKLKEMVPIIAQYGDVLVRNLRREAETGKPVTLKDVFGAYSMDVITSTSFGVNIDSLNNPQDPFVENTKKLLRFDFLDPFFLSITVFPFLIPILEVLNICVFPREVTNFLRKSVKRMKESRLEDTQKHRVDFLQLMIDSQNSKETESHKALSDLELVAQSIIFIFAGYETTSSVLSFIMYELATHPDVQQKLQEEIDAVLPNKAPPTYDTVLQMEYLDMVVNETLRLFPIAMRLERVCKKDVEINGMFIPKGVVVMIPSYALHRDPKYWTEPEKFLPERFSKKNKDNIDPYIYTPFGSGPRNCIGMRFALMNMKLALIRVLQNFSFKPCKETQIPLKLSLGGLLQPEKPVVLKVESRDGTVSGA
Procedure, shortened: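 Using 20nM recombinant human CYP3A4 in potassium phosphate (200mM), substrate Luciferin-PPXE at 25uM, luminescent luciferin detection followed a 60-min RT NADPH reaction; data scaled to 57 uM ketoconazole.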

[11] = Confirmation and Secondary Assay for Modulators of Hemoglobin Beta Chain Splicing at IVS2 654 locus (AID 910; active = well fitted curve in the direction sought with a large enough effect; an effect the other way counts as inactive or inconclusive;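 note: HeLa cells stably carrying EGFP split by mutant beta-globin IVS2-654 intron; per-well total GFP intensity by laser scanning cytometry after 2-day treatment; % of control where 0% means no effect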); conditions: HeLa EGFP-654 splicing reporter, GFP fluorescence, 48 h; series mostly up to 38.3 µM
Procedure, shortened: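 Readout: per-well total peak green fluorescence (488 nm ex, 500–520 nm em) from objects 5–250 µm, reflecting correct splicing of an EGFP-654 reporter. Compounds were applied for 2 days at 37 °C to overnight-plated HeLa EGFP-654 cells; controls were DMSO and 500 nM IVS2-654 PNA.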

[12] = Confirmation and Secondary Assay for Modulators of Hemoglobin Beta Chain Splicing at IVS2 705 locus (AID 930; active = well fitted curve in the direction sought with a large enough effect; an effect the other way counts as inactive or inconclusive;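 note: HeLa cells stably expressing the EGFP-705 splicing reporter; GFP fluorescence per well restored by corrected splicing of the IVS2-705 intron in EGFP; % of control where 0% means no effect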); conditions: HeLa EGFP-705 splicing reporter, GFP fluorescence, 48 h; series mostly up to 38.3 µM
Procedure, shortened: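 Per-well GFP, captured at 1 x 8 µm resolution with 488 nm excitation, served as the read-out for HeLa EGFP-705 cells incubated 2 days with test compound versus DMSO.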

[13] = qHTS Assay for Lipid Storage Modulators (AID 1519; calls by dose curve); conditions: Drosophila S3 cells, BODIPY lipid droplet/cell ratio, laser cytometry, cells loaded with oleic acid; for activity change, negative = inhibition: at 57.5 µM (top of the series)
Procedure, shortened: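 Cells seeded at 5,000 per well were treated with compounds over a concentration series and loaded with oleic acid (400 uM, as added). Lipid droplet fluorescence (488 nm excitation, 500-530 nm channel) was read by laser-scanning cytometry and normalized to 20 uM Triacsin C.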

[14] = target: Ubiquitin carboxyl-terminal hydrolase 1 (Homo sapiens) (UniProt O94782); assay: Inhibitors of USP1/UAF1: Pilot qHTS (AID 504865; active = well fitted curve in the direction sought with a large enough effect; an effect the other way counts as inactive or inconclusive; note: nearly all actives have a fitted effect of over 35% in size; note: potency is the fitted concentration of half-maximal effect); conditions: purified USP1/UAF1, Ub-rhodamine cleavage fluorescence; series mostly up to 54.9 µM
Ubiquitin carboxyl-terminal hydrolase 1 (Homo sapiens), sequence (O94782 whole entry, looked up): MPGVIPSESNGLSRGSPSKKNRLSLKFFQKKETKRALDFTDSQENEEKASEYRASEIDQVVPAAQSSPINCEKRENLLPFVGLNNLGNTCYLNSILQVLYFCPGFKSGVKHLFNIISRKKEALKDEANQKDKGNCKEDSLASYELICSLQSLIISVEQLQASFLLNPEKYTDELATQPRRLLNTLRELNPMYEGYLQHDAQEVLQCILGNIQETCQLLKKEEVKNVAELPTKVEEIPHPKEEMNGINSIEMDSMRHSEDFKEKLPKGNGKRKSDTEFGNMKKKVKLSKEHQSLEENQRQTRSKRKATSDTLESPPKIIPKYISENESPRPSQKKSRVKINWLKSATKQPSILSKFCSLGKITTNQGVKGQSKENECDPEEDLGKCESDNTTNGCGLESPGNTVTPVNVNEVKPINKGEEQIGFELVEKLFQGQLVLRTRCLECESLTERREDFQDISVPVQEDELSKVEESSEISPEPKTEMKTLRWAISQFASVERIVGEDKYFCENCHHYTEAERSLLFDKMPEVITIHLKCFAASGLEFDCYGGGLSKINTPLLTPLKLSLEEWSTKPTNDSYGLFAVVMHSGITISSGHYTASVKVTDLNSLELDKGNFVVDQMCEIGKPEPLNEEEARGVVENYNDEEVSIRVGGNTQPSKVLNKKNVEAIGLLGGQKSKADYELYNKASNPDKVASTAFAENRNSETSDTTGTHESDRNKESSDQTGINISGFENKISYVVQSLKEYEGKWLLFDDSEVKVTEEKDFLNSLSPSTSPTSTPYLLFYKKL
Procedure, shortened: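 In 50mM HEPES pH 7.8 containing 0.5mM EDTA, 1mM TCEP, 0.1 mg/ml BSA and 0.01% Tween-20, 1nM USP1/UAF1 is exposed to compound for 15 min, then Ub-Rho (150nM final) is added and fluorescence is read over time.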

[15] = Primary qHTS for small molecule stabilizers of the endoplasmic reticulum resident proteome: Secreted ER Calcium Modulated Protein (SERCaMP) assay (AID 1508630; active = well fitted curve in the direction sought with a large enough effect; an effect the other way counts as inactive or inconclusive; note: % is set by controls: 0 for no effect and ±100 for the full control effect); conditions: SH-SY5Y GLuc-SERCaMP (Gaussia luciferase released on ER calcium loss) secretion, thapsigargin, luminescence; series mostly up to 38.4 µM
Procedure, shortened: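 The SH-SY5Y reporter protocol was run at 3 concentrations up to 38.3 uM (primary) or 11 concentrations (follow-up): 16 h compound, 100 nM thapsigargin for 4 h, then extracellular luciferase luminescence.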

[16] = target: Cytochrome P450 3A4 (Homo sapiens) (UniProt P08684); assay: qHTS Assay for Inhibitors and Substrates of Cytochrome P450 3A4 (AID 884; active = well fitted curve in the direction sought with a large enough effect; an effect the other way counts as inactive or inconclusive; note: potency is the fitted concentration of half-maximal effect; nearly all actives have a fitted effect of over 50% in size); conditions: recombinant CYP3A4, Luciferin-PPXE luminescence; series mostly up to 57.1 µM
Procedure, shortened: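 Luminescent readout of luciferin produced by CYP3A4 (20 nM) dealkylation of Luciferin-PPXE, 25 uM (its KM). NADPH-driven reaction ran 60 min at RT after 10 min compound preincubation; data scaled to 57 uM ketoconazole as 100% inhibition.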

[17] = target: Cytochrome P450 2C19 (Homo sapiens) (UniProt P33261); assay: qHTS Assay for Inhibitors and Substrates of Cytochrome P450 2C19 (AID 899; active = well fitted curve in the direction sought with a large enough effect; an effect the other way counts as inactive or inconclusive; note: nearly all actives have a fitted effect of over 60% in size; note: potency is the fitted concentration of half-maximal effect); conditions: recombinant CYP2C19, luciferin-H EGE luminescence; series mostly up to 57.1 µM
Cytochrome P450 2C19 (Homo sapiens), sequence (P33261 whole entry, looked up): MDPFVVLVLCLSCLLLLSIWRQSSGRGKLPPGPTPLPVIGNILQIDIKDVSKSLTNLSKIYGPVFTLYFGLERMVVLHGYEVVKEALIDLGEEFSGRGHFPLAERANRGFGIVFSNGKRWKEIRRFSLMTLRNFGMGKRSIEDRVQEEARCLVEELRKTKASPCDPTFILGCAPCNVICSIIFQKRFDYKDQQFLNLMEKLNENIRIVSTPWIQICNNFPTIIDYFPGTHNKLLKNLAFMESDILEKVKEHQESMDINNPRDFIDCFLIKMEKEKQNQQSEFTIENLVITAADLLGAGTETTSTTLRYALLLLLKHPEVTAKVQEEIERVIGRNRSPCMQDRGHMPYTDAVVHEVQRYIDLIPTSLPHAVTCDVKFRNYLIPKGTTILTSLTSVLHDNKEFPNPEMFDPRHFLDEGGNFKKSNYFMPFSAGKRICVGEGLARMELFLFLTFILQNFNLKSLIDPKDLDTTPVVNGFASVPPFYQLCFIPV
Procedure, shortened: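 Reactions contain 5nM enzyme, 10uM Luciferin-H EGE (KM) and 50mM KPO4; compound preincubates 10 min at 37C, NADPH regeneration starts turnover for 60 min. Luminescence after detection reagent gives activity.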

[18] = measured here: cell count channel max response
[19] = measured here: lipid channel max response

SMILES	Potency [1]	activity change, negative = inhibition [2]	Potency [3]	activity change, negative = inhibition [4]	activity, negative = inhibition [5]	Potency [6]	Potency [7]	outcome [8]	Potency [9]	Potency [10]	outcome [11]	outcome [12]	activity change, negative = inhibition [13]	max response [13, 18] [%]	max response [13, 19] [%]	Potency [14]	Potency [15]	Potency [16]	Potency [17]
c1nc(NC2CCNCC2)c2cc(-c3ccc4c(c3)OCO4)ccc2n1	> 11.4 µM (inactive)	7.44% (inactive)	12.6 µM (active)	15.7% (inactive)	2.23% (inactive)	> 46 µM (inactive)	> 46 µM (inactive)	inactive	inactive	inactive	inactive	inactive	6.44% (inactive)	1.52	6.41	inactive	inactive		
COc1cccc(-c2nccc(NCc3cccc(C)c3)n2)c1	> 11.4 µM (inactive)	-15.4% (inactive)	0.316 µM (active)	-2.73% (inactive)	-25.6% (inactive)	> 46 µM (inactive)	> 46 µM (inactive)	inactive	inactive	inactive	inactive	inactive	7.01% (inactive)	-6.39	-3.6	35.5 µM (active)	inactive	3.98 µM (active)	
CNc1ccnc(-c2ccccc2C(F)(F)F)n1	> 11.4 µM (inactive)	1.92% (inactive)	12.6 µM (active)	5.43% (inactive)	-22.6% (inactive)	> 46 µM (inactive)	> 46 µM (inactive)	inactive	inactive	inactive	inactive	inactive	4.06% (inactive)	2.06	6.45	inactive	inactive		
Cc1cnc(CNc2ncncc2-c2ccccc2C#N)cn1	> 11.4 µM (inactive)	8.99% (inactive)	0.251 µM (active)	-5.21% (inactive)	-4.72% (inactive)	> 46 µM (inactive)	> 46 µM (inactive)	inactive	inactive	inactive	inactive	inactive	8.38% (inactive)	14	24.3	inactive	inactive		
CN(C)c1ccc(-c2ccc3ncnc(N4CCNCC4)c3c2)cc1	> 11.4 µM (inactive)	5.26% (inactive)	2.51 µM (active)	-13.1% (inactive)	5.8% (inactive)	> 46 µM (inactive)	> 46 µM (inactive)	inactive	inactive	inactive	inactive	inactive	7.34% (inactive)	-3.08	4.85		inactive		
Cc1nc2cnc(Oc3cccc(Cl)c3)nc2n(CCC#N)c1=O	> 11.4 µM (inactive)	-16% (inactive)	15.8 µM (active)	1.8% (inactive)	-7.79% (inactive)	> 9.22 µM (inactive)	> 46 µM (inactive)	inactive	inactive	inactive			3.95% (inactive)	19.7	26.1		inactive		
Cc1nc2cnc(N3CCOCC3)nc2n(CCC#N)c1=O	> 11.4 µM (inactive)	2.45% (inactive)	12.6 µM (active)	-9.52% (inactive)	21.2% (inactive)	> 9.22 µM (inactive)		inactive					5.38% (inactive)	1.22	11.9		inactive		
COc1ccc(-n2c(=O)c(C)nc3cnc(Oc4ccccc4)nc32)cc1	> 11.4 µM (inactive)	-0.42% (inactive)	7.94 µM (active)	4.01% (inactive)	-17.4% (inactive)	> 9.22 µM (inactive)	> 46 µM (inactive)	inactive	inactive	inactive			1.98% (inactive)	16.7	20.5		inactive		
N#CCCn1c(=O)cnc2cnc(N3CCOCC3)nc21	> 11.4 µM (inactive)	-13.7% (inactive)	10 µM (active)	-0.169% (inactive)	19.5% (inactive)	> 9.22 µM (inactive)	> 46 µM (inactive)						6.47% (inactive)	18.1	23.1		inactive		inactive
COC(=O)N1CCC2(CCN(Cc3cc(C(F)(F)F)cc(C(F)(F)F)c3)CC2)CC1	> 11.4 µM (inactive)	-23.4% (inactive)	inactive	-22.9% (inactive)	0.155% (inactive)		> 46 µM (inactive)	inactive					2.7% (inactive)	-2.08	2.77		inactive		
COc1ncc2ncc(=O)n(C)c2n1	> 11.4 µM (inactive)	-3.14% (inactive)	12.6 µM (active)	2.1% (inactive)	-12.1% (inactive)	> 9.22 µM (inactive)	> 46 µM (inactive)	inactive	inactive				6.15% (inactive)	14.9	24.1		inactive		
COc1cccc(-c2cncnc2-n2ccnc2)c1	> 11.4 µM (inactive)	3.37% (inactive)	0.1 µM (active)	-0.356% (inactive)	-1.78% (inactive)	> 46 µM (inactive)		inactive	inactive	inactive	inactive	inactive	7.42% (inactive)	-2.24	4.82	inactive	inactive	0.316 µM (active)	631 nM (active)
